An excerpt weighted towards active compounds, which were near 3.4% of everything screened.
PTPN22 inh 2: LYP (human) phosphatase inhibition. recombinant LYP catalytic domain, DiFMUP fluorescence. inhibition, % at 2 µM. 0.21% of 96,000 active. AID 640;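 active = inhibition at 2 µM at or above a set limit, the screen mean plus 3 SD, cut at about 24% in these data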;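 also: 0% = DMSO with enzyme and 100% = enzyme fully blocked by orthovanadate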
FAK blocker: inhibitors of human focal adhesion kinase; Q05397; biochemical FAK kinase activity assay; inhibition, %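 (tested at 7 µM)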; 0.84% of 97,000 active; AID 727;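 also: 0% = DMSO and 100% = reference compound high control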
ERa SRC1 inh: blocks coactivator binding to human estrogen receptor alpha | TR-FRET ER-alpha LBD / SRC-1 peptide, estradiol-bound | 1.7% of 86,000 active | inhibition, % at 25.6 µM | P03372; in the data active = inhibition above about 50%;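 also: 0% = receptor plus peptide control and 100% = peptide only without receptor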
Target sequence (P03372 whole entry, looked up, the tested form may be a part): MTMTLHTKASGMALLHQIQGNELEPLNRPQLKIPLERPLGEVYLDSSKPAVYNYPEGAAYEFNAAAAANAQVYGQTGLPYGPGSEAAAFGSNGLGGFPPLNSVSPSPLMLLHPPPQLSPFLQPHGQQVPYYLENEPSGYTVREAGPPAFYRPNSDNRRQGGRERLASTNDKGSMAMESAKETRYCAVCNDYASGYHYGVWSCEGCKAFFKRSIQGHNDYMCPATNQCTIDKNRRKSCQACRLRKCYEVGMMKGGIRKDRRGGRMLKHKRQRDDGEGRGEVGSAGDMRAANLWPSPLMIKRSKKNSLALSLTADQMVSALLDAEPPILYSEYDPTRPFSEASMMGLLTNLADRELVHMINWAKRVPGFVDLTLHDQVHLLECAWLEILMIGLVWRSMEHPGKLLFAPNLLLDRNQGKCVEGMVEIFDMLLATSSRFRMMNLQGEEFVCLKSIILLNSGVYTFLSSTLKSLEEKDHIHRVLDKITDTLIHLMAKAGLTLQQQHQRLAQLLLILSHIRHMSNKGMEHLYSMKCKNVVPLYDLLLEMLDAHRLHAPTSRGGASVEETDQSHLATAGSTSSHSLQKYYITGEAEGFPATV
ERa SRC1 pot: enhances coactivator binding to human estrogen receptor alpha; P03372; TR-FRET ERalpha-LBD/SRC-Cy5 coactivator binding, 2 h; 100 = basal binding, no effect; coactivator binding (% of control), % at 25.6 µM; 1.3% of 86,000 active; in the data active = activity above about 200%;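 also: binding measured in presence of low estradiol as agonist stimulus; 0% = peptide alone without receptor and 100% = receptor with peptide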
PTPN22 act: LYP (human) phosphatase activation; activation, % at 2 µM; recombinant LYP, DiFMUP fluorescence; 0 = plate median, 100 = signal doubled; Q9Y2R2; AID 697; 0.11% of 96,000 active;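 active = activation at 2 µM above a set limit, the mean plus 5 SD, cut at about 37% in these data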
ERb coact inh: ER-beta (human) coactivator binding inhibition. TR-FRET ER-beta LBD / SRC1-Cy5 peptide binding; receptor agonist-loaded with 1 µM estradiol. inhibition, % at 25.6 µM. 1.3% of 86,000 active. AID 633;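 active = compounds whose percent inhibition of the receptor-coactivator binding signal exceeds about 50% in the single-dose screen, limit read from the data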;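 also: 0% = receptor plus peptide wells without compound and 100% = peptide-only wells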
FAK inh confirm: FAK (human) inhibition confirmed | inhibition, % at 7 µM | FAK kinase biochemical inhibition assay | 28% of 750 active | shares compounds with FAK blocker
Active calls of the source: *; . = no result shown; [ ] = dose if it differs, or a comment. Rule as the data show it, unless noted: active = inhibition above about 19%; inactive = the rest.

SMILES	PTPN22 inh 2	FAK blocker	ERa SRC1 inh	ERa SRC1 pot	PTPN22 act	ERb coact inh	FAK inh confirm
O=C(Nc1ccccc1)c1nnn(Cc2ccccc2)c1NC(=O)C(F)(F)F	0	-1	-10	109	1	-1	.
Cc1cccc(N2C(=O)CN=C2Nc2nc(C)cc(C)n2)c1	-8	1	-7	102	9	-5	.
Cc1ccc2cc3cc(C(=O)NCc4ccco4)oc3nc2c1	-10	21*	53*[fluorescence artefact?]	140	8	37	5
c1cc2ccc3ccc(CN4CCOCC4)c4ccc(c1)c2c34	4	41*	-2	88	-4	-8	41*
O=C(Nc1nccs1)c1cccc(S(=O)(=O)N2CCOCC2)c1	3	0	-12	107	-5	-5	.
Cc1cc(C)n2c(SC/C(O)=C(\C#N)c3nc4ccccc4[nH]3)nnc2n1	-2	22*	97*[fluorescence artefact?]	0	0	69*[fluorescence artefact?]	2
COc1ccc(OCC(=O)N2CCN(c3cccc(C(F)(F)F)c3)CC2)cc1	-1	-4	14	77	-1	20	.
C=CCn1c(P(=O)(O)c2ccccc2)nc2ccccc21	4	35*	.	.	-2	.	24*
COc1ccccc1CNC(=O)C1CC(c2ccccc2[N+](=O)[O-])=NO1 (configuration not stated)	4	0	.	.	1	.	.
Cc1ccc(-c2n[nH]c(=S)n2/N=C/C=C\c2ccccc2[N+](=O)[O-])cc1	18	29*	52*	270*[fluorescence artefact?]	-15	49	15
CCc1ccc(OCC(=O)NC(=S)Nc2ccc(S(=O)(=O)NC3CCCCC3)cc2)cc1	14	1	.	.	-14	.	.
O=C(CC1Sc2ccccc2NC1=O)OC(C(=O)NCCc1ccccc1)c1cccnc1 (configuration not stated)	3	33*	-2	78	-6	-8	2
O=C(NNc1ccccc1[N+](=O)[O-])Nc1ccccc1	1	21*	.	.	2	.	17
c1ccc2c(c1)ncn2-c1ccc(-c2ccnc(-c3ccncc3)n2)cc1	9	29*	.	.	-7	.	10
Cc1nc2nc(C)c(CCC(=O)O)c(C)n2n1	-14	-1	0	119	9	2	.
COc1cc(C(=O)OCC(=O)NCc2ccco2)cc(OC)c1OC	8	-1	-10	82	-9	-5	.
CCN(CC)C(=O)c1cc2c(=O)n3cccc(C)c3nc2n1C	-5	17	2	96	3	-5	.
Cc1nnc(SCC(=O)Nc2sccc2C#N)n1Cc1ccccc1	1	2	.	.	0	.	.
Cc1cc2n(c1)CCn1c(C)ccc1-2	-2	23*	91*[fluorescence artefact?]	9	2	52*	17
O=C(Cc1ccc(S(=O)(=O)N2CCOCC2)s1)Nc1nc2c(s1)CCCC2	9	23*	83*	23	-6	81*[fluorescence artefact?]	4
Cc1cccn2c(=O)c(/C=N/O)c(N3CCCCC3)nc12	2	-5	11	81	-6	11	.
O=C1c2ccccc2C(Nc2cccc(C(F)(F)F)c2)N1Cc1ccco1 (configuration not stated)	-3	20*	5	70	2	1	7
CCC(C)n1c(SCC(=O)NC(=O)Nc2ccc3c(c2)OCCO3)nc2ccccc2c1=O (configuration not stated)	0	3	.	.	-1	.	.
Cc1cc(NCCCN)nc(-c2ccccc2O)n1	-6	21*	-6	123	4	-14	12
CCOc1ccccc1NC(=O)C(Sc1ccccc1)c1ccccc1 (configuration not stated)	9	-2	.	.	-3	.	.
SMILES	PTPN22 inh 2	FAK blocker	ERa SRC1 inh	ERa SRC1 pot	PTPN22 act	ERb coact inh	FAK inh confirm
O=C(O)C1CC=CCC1C(=O)NCCc1cccc(Cl)c1 (configuration not stated)	-2	-2	5	107	4	0	.
CCOCCOC(=O)c1ccc(-n2cncn2)nc1	11	0	1	111	-8	0	.
Cc1ccc2c(c1)cc1c(=O)[nH]ncn12	6	37*	.	.	-2	.	12
COc1ccc(-c2cnn3c4c(c(C)nc23)CCN4C(C)C)cc1OC	.	-5	.	.	.	.	.
O=c1nc2s/c(=C\c3ccco3)c(=O)n2nc1Cc1ccc(F)cc1	1	24*	96*[fluorescence artefact?]	4	-3	88*	5
CC(C)=CC(=O)OCC(=O)Nc1ncc(Cl)c(C)c1Cl	-11	9	28	37	7	31	.
CCc1c(C)nc(SCC(=O)c2cccs2)c(C#N)c1C	0	30*	19	138	2	53*	26*
Nc1ncnc2nc(SCc3ccc(Cl)cc3Cl)[nH]c12	-3	25*	.	.	2	.	16
CC(C(=O)O)N1C(=O)/C(=C/C=C/c2ccco2)SC1=S (configuration not stated)	25*	100*	.	.	-24	.	23*
Cc1ccc(-c2csc(N(C)C(=O)c3c(C)nn(-c4ccccc4)c3Cl)n2)cc1	.	-3	.	.	.	.	.
COC(=O)c1c(C)[nH]c(O)c1C=Nc1ccc(C(C)C)cc1	7	29*	.	.	-4	.	10
COc1ccc(-c2cc3ccccc3oc2=O)cc1NC(=O)c1ccc(Br)o1	19	65*	66*[fluorescence artefact?]	231*	-22	6	59*
O=C1c2ccccc2C(=O)C1c1ccncc1	-2	25*	3	91	0	-5	7
CCc1cccc2c(C=C(C#N)C#N)cn(CC(=O)N3CCCCCC3)c12	-7	-5	.	.	10	.	.
O=c1ccc(Cl)cn1Cc1ccccc1F	-9	0	-5	105	6	-1	.
Nc1ccc(Sc2ccccc2CC(=O)O)cc1	4	-3	.	.	-1	.	.
Cc1ccc(C2NC(=O)c3c(sc4c3CCN(C)C4)N2)o1 (configuration not stated)	-10	0	-14	87	6	21	.
CCCCNC(=O)C1CCCN1C(=O)Nc1ccccc1 (configuration not stated)	-12	-1	-7	115	8	-7	.
COc1ccc(NC(=O)N2CCc3ccccc32)cc1	-1	3	-7	105	3	4	.
CCc1cc(=O)oc2cc(C)c(CN3CCCC3)c(O)c12	9	29*	38	94	-11	28	2
O=C(CCS(=O)(=O)c1cccc2nsnc12)NCc1ccccc1Cl	8	0	1	90	-8	0	.
O=C1c2ccccc2S(=O)(=O)N1CCOc1ccc(F)cc1	2	-8	-5	92	-4	-10	.
